Values without a mark were called inactive. The rule behind the calls is not given here.
These compounds were tested against Pantothenate synthetase (Mycobacterium tuberculosis (strain ATCC 25618 / H37Rv)) (UniProt P9WIL5) (assay: Coupled enzyme confirmation of inhibitors against recombinant Mtb PanC (AID 375;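 note: 0% = full reaction with vehicle and 100% = no enzyme background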)). Settings: coupled enzyme assay; at 10 µM, stronger effect = higher value.
Sequence of Pantothenate synthetase (Mycobacterium tuberculosis (strain ATCC 25618 / H37Rv)) (P9WIL5 whole entry, looked up): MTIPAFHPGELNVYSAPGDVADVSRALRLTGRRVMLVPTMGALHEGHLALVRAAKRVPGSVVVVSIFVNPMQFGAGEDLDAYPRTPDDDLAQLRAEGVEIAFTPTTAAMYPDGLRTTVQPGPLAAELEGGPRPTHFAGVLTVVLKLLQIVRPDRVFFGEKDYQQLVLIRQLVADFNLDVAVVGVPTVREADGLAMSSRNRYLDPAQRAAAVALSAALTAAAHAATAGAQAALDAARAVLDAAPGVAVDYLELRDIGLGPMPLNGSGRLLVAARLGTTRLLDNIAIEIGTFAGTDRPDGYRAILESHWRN

Point of comparison: `O=C(NC1CCCCCCC1)C1CCN(c2nc3ccccc3o2)CC1`, inhibition 3%. Against it:
- Cc1[nH]nc(-c2ccc(O)c(C)c2O)c1-c1cnn(-c2ccccc2)c1 — lower, 0%
- Nc1nc(SCc2ccc(Cl)cc2Cl)n[nH]1 — higher, 5%
- Cc1csc(NC(=O)CSc2nsc(SCC(=O)Nc3nc(C)cs3)c2C#N)n1 — lower, 2%
- O=C(Nc1ccncc1)c1cncc(Br)c1 — lower, 0%
- Cn1c(=O)c2c(nc(CN3CCCCC3)n2CCCc2ccccc2)n(C)c1=O — lower, 2%
- Clc1ccccc1-c1nnc2sc(-c3ccccn3)nn12 — lower, 0%
- O=C(c1nc2n(n1)C(c1ccc(Cl)cc1)C=C(c1ccccc1)N2)N1CCOCC1 (stereo not given) — lower, 0%
- O=C(c1ccco1)N1CCN(CCCCN2C(=O)c3ccccc3C2=O)CC1 — higher, 5%
- Cc1ccc(S(=O)(=O)NCC(=O)OCN2C(=O)c3ccccc3C2=O)cc1 — higher, 4%
- Cn1c(=O)c2c(nc(Br)n2CCSc2nnnn2-c2ccccc2)n(C)c1=O — lower, 0%
- CC(C)C1Cc2c(C#N)c(N)sc(=S)c2CO1 (stereo not given) — lower, 2%
- O=C(CCS(=O)(=O)c1cc(Br)cc2c1N(C(=O)C1CC1)CC2)NCC1CCCO1 (stereo not given) — lower, 0%
- Cc1cc(C)cc(NC(=O)N2CCC(c3nc4ccccc4o3)CC2)c1 — higher, 7%
- COc1cc(-c2nnc(SCc3c(F)cccc3Cl)o2)cc(OC)c1OC — lower, 0%
- Cc1ccc(-n2c(Cc3cccn3C)nnc2SCC(=O)NCc2ccc3c(c2)OCO3)cc1 — lower, 0%
- CCOc1ccc(C(C)=O)cc1COc1ccc(-n2cnnn2)cc1 — higher, 13%
- C=C1[C@@H](C)C2[C@H](Cc3ccccc3)NC(=O)[C@]23OC(=O)CC[C@H](O)CCC[C@H](C)C/C=C/[C@H]3[C@@H]1O (stereo not given in full) — lower, 0%
- CCOC(=O)N1CCC(N2C(=O)c3ccc(C(=O)NCc4ccco4)cc3C2=O)CC1 — lower, 2%
- CCOc1ccc(NCc2nnc(SCC(=O)Nc3cc(C)on3)n2-c2ccccc2OC)cc1 — higher, 13%
- COc1ccc(C(NC(C)=O)c2ccc3cccnc3c2O)c(OC)c1 (stereo not given) — lower, 0%
- CCN(CC)S(=O)(=O)c1ccc(S(=O)(=O)N(Cc2ccccn2)Cc2ccco2)cc1 — higher, 11%
- O=C(O)c1ccc(COc2c(F)c(F)c(F)c(F)c2F)o1 — lower, 0%
- CC1CCc2nn(CC(=O)NCc3ccc(F)cc3)cc2C1 (stereo not given) — higher, 7%
- COc1ccccc1N1CCN(C(=O)c2ccc(CS(=O)(=O)c3ccccc3OC)o2)CC1 — higher, 8%
- COc1ccccc1C(=O)Nc1ccc(N2CCN(Cc3ccccc3)CC2)cc1 — lower, 0%
- COc1ccc(NC(=O)C2CCCN2S(=O)(=O)c2cccc3cccnc23)c(OC)c1 (stereo not given) — higher, 6%
- CC1(C)CC(=O)C=C(NC2CCS(=O)(=O)C2)C1 (stereo not given) — lower, 0%
- O=C(CN(CC1CCCO1)S(=O)(=O)c1ccc(S(=O)(=O)NC2CC2)cc1)Nc1ccccc1 (stereo not given) — lower, 0%
- Cc1ccc(Cn2nnc3c(=O)[nH]c(C4CCN(C(=O)c5cccs5)CC4)nc32)cc1 — lower, 0%
- OC(CN1CCOCC1)Cn1c(-c2cccc(Cl)c2)nc2ccccc21 (stereo not given) — higher, 4%
- Cc1nnc(SCC(=O)Nc2nccs2)s1 — lower, 0%
- Cc1ccc2cccc(SCC(=O)N3CCOCC3)c2n1 — higher, 5%
- CC(C)CNc1oc(-c2ccc(F)cc2)nc1C#N — lower, 2%
- O=C1COc2ccc(C(=O)NCc3ccco3)cc2N1 — lower, 0%
- O=C(Nc1ncc(Cc2ccccc2)s1)C1CCCO1 (stereo not given) — higher, 5%
- Cc1cccc(N(C)C(=O)c2coc(=O)c3ccccc23)c1 — lower, 0%
- COCCOC(=O)c1c(C)nc(SCC(=O)Nc2ccc(OC)cc2)c(C#N)c1-c1ccco1 — lower, 0%
- COc1ccc(C2CC(=O)C3=C(C2)Nc2ccccc2N(C(=O)C2CC2)C3c2cccnc2)cc1OC (stereo not given) — higher, 8%
- Cn1cnc(S(=O)(=O)NCc2cccs2)c1 — lower, 0%
